NPC1 prom act = qHTS Assay for NPC1 Promoter Activators. actives 2.4% (n = 320,000). Potency, µM (highest dose often 9.22 µM), without a hit: at the highest dose activation, actives largely listed as activators. Huh7 NPC1 promoter luciferase reporter, 24 h. AID 485313, 2010; further: % of control where 0% means no effect; nearly all actives have a fitted effect of over 60% in size
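Readout is luciferase luminescence, reflecting NPC1 promoter activation in stably transfected Huh7 cells after 24 h compound exposure at 37 °C in reduced-serum medium with 10% FBS.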
Rab9 prom act = qHTS Assay for Rab9 Promoter Activators; Huh7 Rab9 promoter-luciferase reporter, luminescence, 24 h; Potency, µM (titrated, usually from 9.22 µM), for inactives: at the highest dose activation, negative = inhibition, actives largely listed as activators; actives 2.8% (n = 320,000); AID 485297, 2010; further: % of control where 0% means no effect; nearly all actives have a fitted effect of over 60% in size
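Rab9 promoter-driven luciferase in stably transfected Huh7 cells; 1500 cells/well rested 2 h, exposed to compound in DMSO for 24 h at 37 °C, 5% CO2. Luminescence read 10 min after adding luciferase reagent at ambient temperature.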
SMN2 splice up = qHTS Assay for Enhancers of SMN2 Splice Variant Expression; HEK293 SMN2-luciferase splicing reporter, luminescence, 30-36 h; AID 1458, 2008; actives 2.8% (n = 210,000); Potency, µM (titrated, usually from 46.1 µM), inactives show at the top dose activity change, positive = activation, usual class: activators; further: % of control where 0% means no effect; nearly all actives have a fitted effect of over 55% in size
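HEK293 cells carry an SMN2 minigene-luciferase reporter in which exon 7 inclusion puts luciferase in frame. Cells were seeded at 2000 cells/well, attached for 10-12 hours, then exposed to compounds for 30-36 hours at 37C before ONE-Glo luminescence.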
FLuc counter = qHTS profiling assay for firefly luciferase inhibitor/activator using purifed enzyme and Km concentrations of substrates (counterscreen for miR-21 project); Luciferin 4-monooxygenase (Photinus pyralis), P08659; purified FLuc, Km substrates, luminescence inhibition; Potency, µM (doses to about 57.5 µM), inactives show at the highest dose activity change, negative = inhibition, actives largely listed as inhibitors; actives 6.9% (n = 360,000); AID 588342, 2011;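 further: plate controls were vehicle for no effect and reference inhibitor for full effect; nearly all actives have a fitted effect of over 55% in size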
Target sequence (P08659 whole entry, looked up): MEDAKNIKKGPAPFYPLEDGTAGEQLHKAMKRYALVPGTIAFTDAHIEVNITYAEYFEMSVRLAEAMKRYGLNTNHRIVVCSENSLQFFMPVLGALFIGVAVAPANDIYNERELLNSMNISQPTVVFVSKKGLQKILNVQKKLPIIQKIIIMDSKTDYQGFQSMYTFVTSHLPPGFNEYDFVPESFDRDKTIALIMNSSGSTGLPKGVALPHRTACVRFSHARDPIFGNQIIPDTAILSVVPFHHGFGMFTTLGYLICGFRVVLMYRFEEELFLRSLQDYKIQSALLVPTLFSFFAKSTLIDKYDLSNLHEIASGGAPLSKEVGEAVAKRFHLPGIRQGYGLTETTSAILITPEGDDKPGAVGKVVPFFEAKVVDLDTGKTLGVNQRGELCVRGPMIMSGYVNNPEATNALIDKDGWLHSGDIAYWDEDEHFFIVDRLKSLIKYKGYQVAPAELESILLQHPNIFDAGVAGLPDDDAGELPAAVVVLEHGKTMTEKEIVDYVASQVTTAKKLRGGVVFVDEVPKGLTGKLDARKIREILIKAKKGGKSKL
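Purified P. pyralis luciferase, 10 nM final, with Km-level 10 uM D-luciferin and 10 uM ATP in 50 mM Tris acetate pH 7.5, 10 mM Mg acetate, 0.01% Tween-20, 0.05% BSA; 6-point qHTS titration about 60 µM downward; luminescence read.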
Luc counter = Counterscreen for Luciferase (Kinase-Glo TM) Inhibition; Luciferin 4-monooxygenase (Photuris pensylvanica), Q27757; Kinase-Glo luciferase, ATP luminescence, 8 min; Potency, µM (doses to about 38.3 µM), inactives show top-dose activity change, negative = inhibition, actives largely listed as inhibitors; actives 0.28% (n = 200,000); AID 1379, 2008; further: on the % scale 0 is the no-effect control and ±100 the full control effect; nearly all actives have a fitted effect of over 60% in size
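Inhibition of Kinase-Glo luciferase light generation was assessed at 10 uM ATP in pH 7.2 imidazole buffer, with luminescence measured after eight minutes at ambient temperature.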
Starred values were filed as active, the others as inactive; ? = inconclusive; nt = not tested or not shown; [ ] = remark or other dose. In the library only some 7.3% were active in any assay of this set; here they are far more common. The call rests on the fitted dose curve; in most records, active means well fitted curve in the direction sought with a large enough effect; inconclusive means small, poorly fitted or top-dose-only effect, or another doubt; inactive means no such curve, though single readings can be large; an effect the other way counts as inactive or inconclusive. Potency means the concentration at half of the fitted maximal effect.

SMILES | NPC1 prom act | Rab9 prom act | SMN2 splice up | FLuc counter | Luc counter
CC(C)C/C=C1\CCc2c([nH]c3ccccc23)C1=O | 29% | 2.8µM* | nt | ? | 0%
CCOC(=O)C(=Cc1ccc(-c2ccsc2C(=O)OC)o1)C(=O)OCC | -3% | 3% | -11% | 19µM* | -2%
Cc1ccc(-c2nc3ccsc3c(=O)[nH]2)cc1 | 21% | ? | 18µM* | 12µM* | -16%
O=C(/C=C/Nc1ccc(F)cc1F)c1ccco1 | ? | 3.5µM* | 2.8µM* | 0.21µM* | 10µM*
O=C(N/N=C/c1ccncc1)c1cccs1 | 19% | 10% | nt | ? | nt
CCOc1ccc(C(=O)N2CCc3ccccc32)cc1 | 3.5µM* | 0.89µM* | nt | 15µM* | nt
Cc1ccc(-c2cn3cccnc3n2)cc1NC(=O)Nc1ccc(F)cc1 | nt | nt | 20% | -3% | nt
CC(C)c1ccc(N=C2NN=C(c3cccs3)CS2)cc1 | 2µM* | 0.71µM* | 13µM* | 6µM* | -5%
Cc1cc(C)c(C(=O)COC(=O)c2ccc([N+](=O)[O-])o2)cc1C | -4% | -5% | -45% | -1% | 3%
COc1ccc(CNC(=O)Cn2c(=O)oc3cc(S(=O)(=O)N4CCCCCC4)ccc32)cc1 | nt | nt | nt | -11% | nt
O=C(Nc1cnccn1)c1csc2ccccc12 | 25% | ? | ? | 19µM* | -3%
COc1ccc(C2=NN(c3ccccc3)C(c3cn(CCC(=O)O)nc3-c3ccccc3)C2)cc1 (stereo not drawn) | 7% | 16% | 11% | 4.3µM* | 1%
CC(C)Oc1cccc(C(=O)Nc2ccccc2N2CCOCC2)c1 | -2% | 8% | -4% | ? | 22%
CCC(=O)OCC(=O)[C@@]1(OC(=O)CC)[C@@H](C)C[C@@H]2[C@H]3CCC4=CC(=O)C=C[C@]4(C)[C@@]3(F)[C@@H](O)C[C@@]21C | nt | nt | nt | nt | 2%[39.9 µM]
CN(C(=O)Nc1ccc(Cl)cc1Cl)C1CCCC1 | ? | 4µM* | nt | 19µM* | nt
COc1ccccc1N=Nc1c(C)[nH][nH]c1=O | -2% | 1% | nt | ? | nt
CC(C)CCNC(=O)CCn1c(=O)c2cccn2c2cccnc21 | nt | nt | nt | 1% | nt
COc1cccc(/C=C2\SC(=O)N(CCC(=O)N3CCCCC3CCO)C2=O)c1 (stereo not drawn) | -5% | 0% | nt | -16% | nt
CCOC(=O)Cc1csc(NC(=O)c2cccs2)n1 | 17% | 20% | -4% | 19µM* | -6%
CC(NC(=O)CCc1nnc(-c2ccc(-c3ccccc3)cc2)o1)c1nccs1 (stereo not drawn) | 18% | 13% | 10µM* | 17µM* | -3%
Cc1cc(C)cc(-n2c(C)cc(/C=N/NC(=O)CN(c3c(C)cccc3C)S(C)(=O)=O)c2C)c1 | -1% | -35% | 17% | 0% | 19%
Cc1cc(C)cc(-n2ccnc(NCc3ccc(F)cc3)c2=O)c1 | nt | nt | nt | -1% | nt
Cc1ccc2nc(NC(=O)c3ccc(Br)o3)sc2c1 | 1.4µM* | 1.1µM* | nt | 1.3µM* | nt
CC(C)c1ccc(NC(=O)CCc2ccccc2)cc1 | 26% | ? | nt | 24µM* | nt
CC1(C)Cc2c(cnn2-c2ccc(F)cc2)C(NC(=O)CCN2CCCC2=O)C1 (stereo not drawn) | 24% | 23% | nt | ? | nt
SMILES | NPC1 prom act | Rab9 prom act | SMN2 splice up | FLuc counter | Luc counter
COc1ccc(-c2cc(-c3ccccc3O)[nH]n2)cc1OC | ? | 4µM* | ? | 2.4µM* | 10%
CCOC(=O)c1ccc(N2Cc3ccccc3C2=N)cc1 | 15% | 30% | 0% | ? | 0%
Cc1cc(OCC(=O)N2CCCCCC2)ccc1[N+](=O)[O-] | ? | ? | 13µM* | 17µM* | 0%
CCN(CC)c1ccc(/C=C(/C#N)c2nc3ccc(C)cc3[nH]2)c(OC(C)C)c1 | -2% | -2% | -1% | 5.4µM* | -1%
Cc1[nH]c2ccc3ncccc3c2c1C | 1% | 3% | -30% | 21µM* | -4%
Cc1ccc2nc(-c3ccccc3)oc(=O)c2c1 | -7% | 2% | nt | 3.8µM* | nt
COc1ccccc1N1CCN(/N=C\c2cccnc2)CC1 | -3% | 4% | nt | -18% | nt
Fc1cccc2sc(Nc3nnc(-c4ccccc4)o3)nc12 | 2.5µM* | 3.2µM* | 3.2µM* | 3µM* | 4%
CCCc1cc(NCC2CCCO2)n2c(nc3ccccc32)c1C#N (stereo not drawn) | -6% | -6% | -5% | 17µM* | 14%
Clc1cccc(Cl)c1-c1noc(-c2ccno2)n1 | -3% | -1% | nt | 0% | nt
CCN(CC)CCCNC(=O)Cn1nc(N2CCN(c3ccccc3OC)CC2)ccc1=O | nt | nt | nt | 0% | nt
COC(=O)c1ccc(/C=C/c2nc3ccccc3c(=O)[nH]2)cc1 | 0.5µM* | 1.1µM* | nt | 0.67µM* | nt
CCOc1ccc2nc(N3CCC(C(=O)N4CCN(c5ccccn5)CC4)CC3)sc2c1 | -1% | -15% | -86% | 11µM* | 4%
O=C(O)c1cc(N/N=C/c2c(O)ccc3ccccc23)ccc1Cl | 1.6µM* | 1.4µM* | nt | 2.4µM* | nt
CCCOc1cccc(C(=O)Nc2cccnc2)c1 | -2% | 6% | -14% | ? | 13%
CCCn1nnc(NC(=O)c2ccc(OCC)c(Cl)c2)n1 | 3% | 23% | 3% | 6%[2.3 µM] | 0%
Nc1c(C(=O)c2ccccc2)oc2ccc(Br)cc12 | 3.2µM* | 3.5µM* | 16µM* | 3µM* | -2%
CC(C)c1ccc(N(CC(=O)O)S(=O)(=O)c2ccc3[nH]c(=O)c(=O)[nH]c3c2)cc1 | nt | nt | nt | 1% | nt
CC1CCCCN1C(=O)c1cc(-c2ccc(Cl)c(Cl)c2)on1 (stereo not drawn) | 4µM* | 2.5µM* | ? | 12µM* | -2%
CC1=C(C(=O)Nc2ccc(Cl)cc2)C(C(C)C)n2nc(SCc3cccc(C)c3)nc2N1 (stereo not drawn) | nt | nt | 12% | 0% | nt
CCN(Cc1ccccc1)C(=O)c1oc2ccc(C)cc2c1C | -1% | 6% | nt | ? | nt

Source: PubChem (National Center for Advancing Translational Sciences (NCATS))
